Screening results from PubChem BioAssay.
DRD3 agonist: qHTS of D3 Dopamine Receptor Agonist: qHTS | D3R DiscoveRx beta-arrestin cells, luminescence, 90 min | hit rate 0.58% among 410,000 | D(3) dopamine receptor (Homo sapiens), P35462 | max activation, %; in the data active means max activation above about 30%; further: 0% is about no effect
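Cells at 1500/well, incubated overnight, then treated with pinned compounds (dopamine as control) for 90 min at 37 degrees C. DiscoveRx reagent added for 30 - 60 minutes at room temperature; luminescence read.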
D1 agonist: Allosteric Agonists of the Human D1 Dopamine Receptor: qHTS | HEK293 T-REx D1 cells, calcium flux, agonist mode | hit rate 1% among 360,000 | activation, % at 2 µM | AID 504660, 2011; in the data active means activation above about 30%; further: 0% is about no effect
Target sequence (P21728 whole entry, looked up): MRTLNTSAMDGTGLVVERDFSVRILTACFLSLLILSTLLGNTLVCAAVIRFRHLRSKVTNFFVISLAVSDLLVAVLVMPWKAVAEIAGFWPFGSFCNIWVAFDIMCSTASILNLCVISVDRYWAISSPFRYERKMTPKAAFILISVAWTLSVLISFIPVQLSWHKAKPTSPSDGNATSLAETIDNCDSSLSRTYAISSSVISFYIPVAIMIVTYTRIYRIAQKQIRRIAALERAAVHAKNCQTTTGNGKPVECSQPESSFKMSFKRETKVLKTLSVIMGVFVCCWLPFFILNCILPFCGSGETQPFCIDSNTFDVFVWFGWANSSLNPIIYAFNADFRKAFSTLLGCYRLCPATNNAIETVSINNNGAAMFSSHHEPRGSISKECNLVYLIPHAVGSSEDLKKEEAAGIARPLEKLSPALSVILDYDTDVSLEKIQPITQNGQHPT
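Tetracycline-induced HEK293 TREx D1 cells, force-coupled to calcium signalling, were dye-loaded with a no-wash calcium kit. Compound was pin-added after a 10 s baseline. Fluorescence was read kinetically at 1 cycle/s for 180 s, with calcium rises flagged as agonism.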
D1 antag: Antagonist of Human D 1 Dopamine Receptor: qHTS; HEK293 TREx D1 cells, calcium flux, dopamine EC80; hits give low values; AID 504652, 2011; hit rate 3.2% among 360,000; activity change, negative = inhibition, % at 10 µM; D(1A) dopamine receptor (Homo sapiens), P21728; in the data active means activity change below about -30%; further: on the % scale 0 is the no-effect control and ±100 the full control effect
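Tetracycline-induced HEK293 Trex D1 cells, force-coupled to calcium, dye-loaded; compounds added and read 180 s, then EC80 dopamine added and calcium flux tracked kinetically another 180 s.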
D1 potentiator: Potentiators of Human D1 Dopamine Receptor: qHTS; HEK293 TREx D1 cells, calcium flux, dopamine EC20 potentiation; potentiation, % at 10 µM; hit rate 0.036% among 360,000; AID 504651, 2011; in the data active means potentiation above about 30%; further: 0% is about no effect
DRD3 antagonist: qHTS of D3 Dopamine Receptor Antagonist: qHTS; D(3) dopamine receptor (Homo sapiens), P35462; D3R cells, DiscoveRx beta-arrestin luminescence, antagonist mode; hits give low values; max response, negative = inhibition, %; hit rate 2.5% among 360,000; AID 652054, 2013; in the data active means max response below about -50%; further: on the % scale 0 is the no-effect control and ±100 the full control effect
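Cells plated overnight at 1500 cells/well, then exposed to library compounds with dopamine controls for 90 minutes at 37 degrees C. DiscoveRx reagent added for 30–60 minutes at room temperature; luminescence read, quantitative HTS format.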
* hit, by the source's call; ? = inconclusive; / = no result shown; ! = not confirmed by another sample. An excerpt weighted towards active compounds, which were near 6.1% of everything screened.

SMILES | DRD3 agonist | D1 agonist | D1 antag | D1 potentiator | DRD3 antagonist
CCOC(=O)[C@H](CS)NCCN[C@@H](CS)C(=O)OCC | 0 | / | / | / | /
CCCCCCCCCCCCN1[C@@H](CC(=O)O)c2cc(C(F)(F)F)ccc2S1(=O)=O | 37* | / | / | / | 2
Cc1cc(C)cc(-n2c(SCC(=O)NCc3ccc4c(c3)OCO4)nc3ccccc3c2=O)c1 | 1 | 4 | -37* | -13 | 2
C[N+]1(CCn2ccc3ccccc32)CCCCC1 | -2 | 0 | -2 | 1 | 10
CC(=O)O[C@]1(C(C)=O)CC[C@H]2[C@@H]3C=C(Cl)C4=CC(=O)[C@@H]5C[C@@H]5[C@]4(C)[C@H]3CC[C@@]21C | 14 | -1 | / | 5 | -85*!
CN(C(=O)COC(=O)c1ccccc1Nc1ccccc1)C1CCS(=O)(=O)C1 (centres undefined) | -11 | 0 | -17 | 7 | ?
Nn1cnnc1N/N=C/c1cc(Br)cc(Br)c1O | -9 | 3 | -2 | -3 | -90*
O=[N+]([O-])c1ccc(NC(=S)NCCc2ccccc2)cc1 | -1 | 16 | -37* | -8 | -10
CC(C)(C)OC(=O)C[C@@H]1C/C=C\C[C@H](CC(=O)NCCO)C(=O)NC[C@H](c2ccccc2)OC1=O | 7 | / | / | / | -26
COc1ccc2c(C)c(CCC(=O)NCCc3ccc(Cl)cc3)c(=O)oc2c1 | -4 | 7 | -6 | 0 | /
Cc1oncc1C(=O)Nc1ccc2ccccc2c1 | 2 | 4 | 13 | -5 | 0
O=C(CN1CCN(CCOCCO)CC1)N1c2ccccc2Sc2ccc(Cl)cc21 | 8 | 0 | -6 | 2 | -14
COc1ccc(CNC(=O)CCCn2c(=O)c3cccn3c3ccc(F)cc32)cc1OC | 5 | 2 | 6 | -3 | /
COc1cc(Cl)c(C)cc1NC(=O)CN(C)C1CCS(=O)(=O)C1 (centres undefined) | -3 | / | / | / | -11
COc1ccc(NC(=S)Nc2cc(C)[nH]n2)cc1Cl | -1 | 12 | 8 | -2 | -26
CCOC(=O)c1c(CN2CCCCC2)oc2ccc(OC)cc12 | -21 | 1 | -9 | -3 | ?
CCN(CC)c1cc2c(c3c1ccn3C)C1CCC2C1 (centres undefined) | -19 | / | / | / | -61*
COc1ccc(NC(=O)c2cc(C3CCCCN3S(=O)(=O)c3cccs3)on2)c(C)c1 (centres undefined) | 2 | / | / | / | 0
CCC(c1nnnn1C1CCCCC1)N(Cc1ccco1)Cc1cc2ccc(OC)cc2[nH]c1=O (centres undefined) | 4 | 3 | 33 | 10 | -3
CCC1Nc2ncnc(N3CCN(c4ccccc4)CC3)c2N(Cc2ccccc2)C1=O (centres undefined) | -60 | / | / | / | -142*
Cn1cccc1CNC(=S)Nc1ccccc1F | -15 | 1 | -8 | -7 | -1
O=C(COC(=O)/C=C/c1ccc(C(F)(F)F)cc1)NC1CC1 | -1 | 9 | -26 | 1 | -64*
CCc1ccc(C(=O)Cn2ncc(Cl)c(Cl)c2=O)cc1 | -15 | 0 | -31* | -3 | -8
COc1ccc(C(=O)NCc2ccncc2)cc1S(=O)(=O)N1CCOCC1 | -10 | 4 | -48* | / | 10
CCC(CC)C(=O)Nc1cccc(-c2nc3ncccn3c2C)c1 | -23 | 0 | -5 | 5 | /
SMILES | DRD3 agonist | D1 agonist | D1 antag | D1 potentiator | DRD3 antagonist
C[C@H](CO)N1C[C@H](C)[C@@H](CN(C)Cc2ccc(Oc3ccccc3)cc2)Oc2c(NC(=O)C3CC3)cccc2C1=O | 35* | / | / | / | 42
Cc1cc(C)c(S(=O)(=O)Nc2nnc(C)s2)c(C)c1 | 3 | 3 | -34* | -2 | 0
COc1ccc(N(Cc2ccccc2)S(=O)(=O)c2cccc(C(=O)Nc3ncccc3C)c2)cc1 | -11 | 8 | 1 | 4 | ?
CNC(=S)N1CCC(Cc2ccccc2)CC1 | 1 | 0 | 1 | 1 | -9
Cc1cc(=O)[nH]c2nnc(SCC(=O)N3CC(C)OC(C)C3)n12 (centres undefined) | 1 | 3 | 33 | -4 | 9
O=[N+]([O-])c1ccccc1OCCNCc1ccccc1 | 25 | 9 | -24 | -13 | -86*
CC(=O)N[C@H]1[C@H]([C@H](O)[C@H](O)CO)OC(C(=O)O)=C[C@@H]1N=C(N)N | -7 | / | / | / | /
N=c1ccn2c(n1)O[C@H]1[C@@H](CO)[C@H](O)O[C@H]12 | -6 | -2 | 7 | -5 | -9
O=c1c2[nH]c3ccccc3c2ncn1CCC1=CCCCC1 | -2 | -1 | 9 | 5 | -5
O=C(Nc1ccc(CN2CCCCC2)cc1)c1ccc(Br)o1 | -15 | 3 | -16 | -10 | -62*
O=S(=O)(c1ccc(Cl)cc1)N1CCN(c2nc(-c3ccc(Cl)cc3)nc3ccccc23)CC1 | / | 0 | -36* | 2 | /
CC(C)(C)OC(=O)NCC(=O)NNC(=O)c1cc2ccccc2[nH]1 | / | 1 | -59* | 2 | /
COc1cc(NC(=O)CN(C)C2CCCCC2)c(C)cc1[N+](=O)[O-] | 2 | 0 | -74* | -11 | 17
Cc1ccc(C(C)C)cc1S(=O)(=O)Nc1cccnc1 | 19 | 3 | 2 | -2 | 18
CCc1cc(=O)oc2cc(OCC(=O)NCCCn3ccnc3)ccc12 | -9 | 3 | -37* | -3 | -24
Cc1ccc(C)c(CN2CCC(CNC(=O)Nc3ccc(Cl)cc3)CC2)c1 | -10 | 23 | -33* | -21 | -1
O=C(c1ccc(Cl)cc1)C1CCCN(Cc2cccn2-c2ccccn2)C1 (centres undefined) | -17 | 7 | 9 | -4 | 0
Cc1ccccc1C(=O)NC(=S)Nc1ccc(S(=O)(=O)N2CCN(C)CC2)cc1 | -3 | 7 | -4 | -12 | -12
CCc1nn(CC(=O)NCCc2ccc(OC)cc2OC)c(=O)c2cc3c(OC)cccc3n12 | 2 | -1 | -21 | -7 | /
C#CCN1C(=O)S/C(=C/C=C/c2ccc(N(C)C)cc2)C1=O | -3 | 98* | -1 | 1 | -9
CCCC(=O)c1cc(O)c(O)cc1O | 14 | / | / | / | /
Cn1c(N2CCN(S(=O)(=O)c3ccc(F)cc3)CC2)nc2ccccc21 | 3 | -1 | 2 | -3 | -12
COC(=O)c1ccccc1NC(=O)CSc1nc(Nc2ccccc2)nc(N2CCOCC2)n1 | -15 | 3 | 13 | -6 | -11
CC1CCc2c(sc(NC(=O)c3ccc(-c4ccccc4[N+](=O)[O-])o3)c2C#N)C1 (centres undefined) | -13 | 1 | 3 | -8 | -26
CC(C)OCCCNC(=O)CCCC(=O)Nc1ccc(OCCc2ccccc2)cc1 | -11 | 17 | -9 | 1 | -10
Cc1cccc(N2CCN(C(C(=O)NCc3ccccc3)c3ccc(C(F)(F)F)cc3)CC2)c1C (centres undefined) | -5 | / | / | / | -29
Cc1cc(-c2cccs2)c2c(n1)sc1c(=O)[nH]c(=O)[nH]c12 | -2 | 0 | 3 | -2 | -84*
